# Assay outcomes: PubChem BioAssay, National Center for Advancing Translational Sciences (NCATS)
# DT40 TDP1 CPT: DT40-hTDP1 cell growth loss with CPT | chicken DT40 Tdp1-/-;hTDP1 cells + 20 nM CPT, ATP luminescence, 48 h | AID 686979 | 420,000 compounds, 12% hits | Potency, µM (titrated, usually from 46.2 µM), for the others: at the top dose activity change, negative = growth inhibition, most hits filed as inhibitors; also: potency is read from the fitted curve at half-maximal effect; nearly all actives have a fitted effect of over 55% in size
#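 Cell growth measured by CellTiter-Glo luminescence after a minimum 48 h, 37 C compound exposure with 20 nM CPT in Tdp1-knockout DT40 cells stably expressing hTDP1, seeded 400/well; qHTS titration format.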
# ELG1 DNA repair: inhibitors of ELG1-dependent DNA repair in HEK293T cells. HEK293T ELG1-luciferase reporter, luminescence, 16 h; DNA damage induced by 5-fluorouridine. Potency, µM (doses to about 46.1 µM), for inactives: at the highest dose activity change, negative = inhibition, actives largely listed as inhibitors. 330,000 compounds, 2.3% hits; also: potency is read from the fitted curve at half-maximal effect; nearly all actives have a fitted effect of over 55% in size
#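 Reporter activity after DNA damage by 5-fluorouridine is monitored. Compound-treated cells incubate 16 hr at 37 °C, then ONE-Glo is added for 30 min before luminescence reading.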
# RORg inh: blocks mouse ROR gamma transcriptional activity | P51450 | Potency, µM (highest dose often 53.6 µM), inactives show at the highest dose activity change, negative = inhibition, actives largely listed as inhibitors | Drosophila S2 Gal4-RORgamma UAS-luciferase reporter, 20 h | 310,000 compounds, 5.4% hits; also: potency is read from the fitted curve at half-maximal effect; nearly all actives have a fitted effect of over 60% in size
# Target sequence (P51450 whole entry, looked up, the tested form may be a part): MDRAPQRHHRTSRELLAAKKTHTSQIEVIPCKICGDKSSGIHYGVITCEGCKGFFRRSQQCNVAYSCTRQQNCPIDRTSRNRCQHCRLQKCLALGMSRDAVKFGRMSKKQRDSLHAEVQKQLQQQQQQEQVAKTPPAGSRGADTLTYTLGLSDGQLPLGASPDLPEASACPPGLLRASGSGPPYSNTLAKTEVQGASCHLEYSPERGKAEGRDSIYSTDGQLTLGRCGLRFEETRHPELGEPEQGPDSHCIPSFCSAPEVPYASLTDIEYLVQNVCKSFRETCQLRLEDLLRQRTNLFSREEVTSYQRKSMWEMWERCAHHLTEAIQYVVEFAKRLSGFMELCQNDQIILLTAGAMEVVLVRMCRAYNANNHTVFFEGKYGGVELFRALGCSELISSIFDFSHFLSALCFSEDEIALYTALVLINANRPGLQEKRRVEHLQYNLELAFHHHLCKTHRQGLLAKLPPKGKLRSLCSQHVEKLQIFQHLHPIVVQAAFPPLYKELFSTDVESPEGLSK
#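 Luminescence from a UAS-regulated Photinus luciferase reporter in stably transfected Drosophila Schneider cells is measured; decreased signal marks ROR gamma inhibition. Fusion expression is induced by 700 uM copper sulfate for 20 hr.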
# DT40 TDP1 no CPT: qHTS for Inhibitors of human tyrosyl-DNA phosphodiesterase 1 (TDP1): qHTS in cells in absence of CPT. DT40 Tdp1-/- hTDP1 cells, no CPT, ATP luminescence, 48 h. AID 686978, 2013. Potency, µM (top dose mostly 46.2 µM), for inactives: at the top dose activity change, negative = growth inhibition, actives largely listed as inhibitors. 420,000 compounds, 15% hits; also: potency is read from the fitted curve at half-maximal effect; nearly all actives have a fitted effect of over 55% in size
#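 Readout: luminescence from CellTiter-Glo after 30 min in the dark at RT. Cells: DT40 Tdp1-/- with stable hTDP1, 400/well. Exposure: compounds alone, ≥48 hr, 37 °C.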
# VP16 counter: inhibits Gal4-VP16 luciferase reporter, ROR gamma counter-screen. Drosophila S2 Gal4-VP16 UAS-luciferase, luminescence, 20 h. Potency, µM (top dose mostly 53.6 µM), inactives show at the highest dose activity, negative = inhibition, hits mostly inhibitors. 310,000 compounds, 3.5% hits. AID 2546;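 also: Gal4-VP16 expression switched on by copper sulfate through the metallothionein promoter; potency is read from the fitted curve at half-maximal effect; nearly all actives have a fitted effect of over 50% in size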
# IL1B secr inh: inhibitors of inflammasome signaling (IL-1 beta secretion); activity change, % at 57.5 µM; THP-1 LPS/ATP IL-1B secretion, AlphaLISA, 16 h; stronger effect = lower value; AID 743279; 360,000 compounds, 4.7% hits; in the data active = activity change below about -50%; inconclusive = mostly about -30% to -49%
#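 THP-1 cells pretreated 1 hr with compounds (up to 57.5 uM final), then stimulated with LPS (250 ng/mL final) plus ATP (1.25 mM final); secreted IL-1B measured by AlphaLISA after 16 hr, decreased signal indicating inhibition.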
# * marks the source's active call; other numbers are inactive results; ? = inconclusive; . = no result given. In the library only some 21% were active in any assay of this set; here they are far more common. Unless noted, calls follow the shape of the dose curve; as a rule, active = well fitted curve in the direction sought with a large enough effect; inconclusive = small, poorly fitted or top-dose-only effect, or another doubt; inactive = no such curve, though single readings can be large; an effect the other way counts as inactive or inconclusive. % is scaled to controls: 0 for no effect and ±100 for the full control effect.
SMILES,DT40 TDP1 CPT,ELG1 DNA repair,RORg inh,DT40 TDP1 no CPT,VP16 counter,IL1B secr inh
COc1ccc(-c2nc3ccccc3o2)cc1NC(=O)COc1ccc(C)cc1,?,.,.,-18%,.,.
Cc1c(NC(=O)c2ccccc2N(C)S(=O)(=O)c2ccccc2)c(=O)n(-c2ccccc2)n1C,-5%,?,24%,1%,-3%,-7
CC(NC(=O)c1ccccc1F)C1CC1 (stereo not drawn),10%,-5%,4%,-25%,6%,18
O=c1cc(O)n(-c2ccc(Cl)cc2)c(=S)[nH]1,-9%,-3%,?,-7%,2%,36
Cc1cc(Cl)ccc1NC(=O)CN1C(=O)CSc2ccc(S(=O)(=O)N(C)C)cc21,?,.,.,-28%,.,.
Cc1cc(C)c(NC(=O)CN2C(=O)NC3(CCCc4ccccc43)C2=O)c(Cl)c1 (stereo not drawn),?,10%,.,18µM*,.,-20
COc1ccc(-c2nc(CSCC(=O)NCCc3ccc(C)cc3)c(C)o2)cc1OC,16µM*,.,.,18µM*,.,.
CCCc1cn(CC(C)n2c(=O)c3ccccc3n2Cc2cc(C(C)C)no2)nn1 (stereo not drawn),5%,.,.,3%,.,-19
Cc1ccc(S(=O)(=O)CCC(=O)NCc2ccc(Cl)cc2)cc1,3%,17%,-5%,-14%,-1%,6
COCCn1c(SCC(=O)N2CCCc3ccccc32)nc2ccccc2c1=O,?,?,-4%,16µM*,-15%,?
CC(=O)c1cccc(NC(=O)c2ccc(-n3c(C)nnc3C)cc2)c1,5%,.,.,0%,.,.
CC12CCC(C(S(=O)(=O)Nc3ccccc3)C1=O)C2(C)C (stereo not drawn),-8%,.,.,-14%,.,11
COc1ccc(-c2nc3ccc(C)cn3c2Cc2cccc(F)c2)cc1OC,?,.,.,21µM*,.,-15
C[C@H]1[C@H](C)CC[C@]2(C=O)CC[C@]3(C)C(=CC[C@@H]4[C@@]5(C)C[C@@H](O)[C@H](O)[C@@](C)(CO)[C@@H]5CC[C@]43C)[C@H]12,.,.,-43%,.,?,.
CCn1c(=NC(=O)c2ccc(N3C(=O)CCC3=O)cc2)sc2c(OC)ccc(OC)c21,23µM*,?,-20%,?,-25%,-8
Cc1cc(C)c(Cn2c(C)c(CNCCCc3ccccc3)c(C(=O)O)c2C)c(C)c1,?,.,.,23µM*,.,.
COc1ccc(-c2cc(-c3ccc(O)cc3)nc(N)c2C#N)cc1,?,8%,-3%,23µM*,10%,-12
COc1ccc(-c2cc(C(F)F)n3ncc(C(=O)Nc4c(C)n(C)n(-c5ccccc5)c4=O)c3n2)cc1,?,?,1%,12µM*,4%,1
CCC(C)NC(=O)CSc1nc2n[nH]c(C)c2c(=N)n1-c1ccc(OC)cc1 (stereo not drawn),16µM*,4%,21%,18µM*,?,5
CSc1ccc(OC2(C)CCN(Cc3ccc4c(c3)OCCO4)C2)cc1 (stereo not drawn),26µM*,.,.,?,.,-11
Cc1cccc(N(C(=O)c2snc(C(N)=O)c2N)C(C(=O)NCC2CCCO2)c2cccs2)c1 (stereo not drawn),-88%,1%,30%,0.41µM*,6%,13
CNc1ccc(C(=O)OCC(=O)NC(=O)NC2CCCC2)cc1[N+](=O)[O-],-23%,23%,.,8%,.,-7
Cc1nn2c3c(cnc2c1-c1ccccc1)C(=O)CCC3,-2%,?,21%,-14%,13%,-3
Cc1cc(C=Nc2ccc(/C=C/c3ccnc4ccccc34)cc2)ccc1N(C)C,16µM*,.,.,18µM*,.,.
CCOCCCn1c(=N)c(C(=O)NCc2ccc3c(c2)OCO3)cc2c(=O)n3cccc(C)c3nc21,?,?,1%,?,-7%,-60*
SMILES,DT40 TDP1 CPT,ELG1 DNA repair,RORg inh,DT40 TDP1 no CPT,VP16 counter,IL1B secr inh
CCn1cc2nc(SCC(=O)Nc3ccc(C)cc3C)n(Cc3ccc(C)cc3)c(=O)c2n1,3.7µM*,.,.,5.2µM*,.,.
Cc1cc(C)nc(N2CCC(C(=O)NCCc3ccc(Cl)cc3)CC2)n1,13µM*,10%,1%,?,-8%,0
NS(=O)(=O)c1ccc(NC(=O)CN2CCN(S(=O)(=O)c3cccs3)CC2)cc1,1%,-4%,.,-4%,.,19
C/C(=N/NC(=O)C(O)(c1ccccc1)c1ccccc1)c1ccc([N+](=O)[O-])o1,21µM*,?,?,21µM*,?,-3
CC1(C)OC(=O)C2=C(C[C@@H](C3CCCCC3)O[C@@H]2c2ccc(F)cc2)O1,?,.,.,?,.,18
COC(=O)c1ccc(C(NC(=O)OCc2ccccc2)/C(=C/[C@@H](C)C(=O)N(C)Cc2cccnc2)c2cccnc2)cc1 (stereo partly drawn),.,.,24%,.,-6%,.
COc1ccc(-c2csc(NC3=NCCCCC3)n2)cc1,-4%,?,-7%,2%,21%,-4
COc1ccccc1Nc1nc(NCCCN(C)C)nc(N)c1[N+](=O)[O-],-82%,6%,?,?,16µM*,-63*
CC(=O)SC[C@@H](C)C(=O)N1CCC[C@H]1C(=O)N[C@@H](Cc1ccccc1)C(=O)O,5%,.,.,-1%,.,.
CCCCn1nnnc1C(c1cc2ccccc2o1)N(C)Cc1ccccc1 (stereo not drawn),?,.,.,23µM*,.,16
COc1ccc(-n2ncc3c(N4CCCCC4)ncnc32)cc1,?,?,5µM*,?,2µM*,-8
CCOC(=O)c1c(C)n(-c2ccccc2)c2ccc(OCCN(C)C)cc12,?,2%,-39%,?,-5%,-80*
COc1ccccc1C(=O)N/C(=C\c1ccc(Br)cc1)C(=O)NCC(=O)O,5%,6%,-14%,-12%,0%,8
COC(=O)c1ccc(Cl)c(NC(=O)C2CCN(S(=O)(=O)Cc3ccccc3)CC2)c1,-24%,.,.,-14%,.,.
COc1ccc(OC)c(COC(=O)c2cc([N+](=O)[O-])ccc2N2CCOCC2)c1,7.3µM*,?,.,4.1µM*,.,44
